The structures appear in SMILES notation. Results filed as inconclusive are left out. Unmarked numbers belong to inactive results. Activity calls are given as the source filed them. Calls come from the whole dose curve; as a rule, active = well fitted cell-killing curve with a large enough effect; inconclusive = small, poorly fitted or top-dose-only effect, or effect the other way; inactive = no such curve, though single readings can be large or run the other way.
% is set by controls: 0 for no effect and ±100 for the full control effect; potency is the fitted concentration of half-maximal effect.

A short description of this experiment: qHTS assay to identify small molecule inhibitors of chordoma cells - UCH-1 (AID 1259355). Note: nearly all actives have a fitted effect of over 55% in size. The following applies: UCH-1 chordoma viability, CellTiter-Glo, 48 h, combination; series mostly up to 46.1 µM; activity, negative = inhibition: at the top concentration. Summed up:
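Luminescent ATP read-out (CellTiter-Glo, 30min at room temperature) measured viability of UCH-1 cells exposed for 48hr to test drugs at 15 concentrations, co-dosed with a five-agent combination of auranofin, camptothecin, doxorubicin, rubitecan and topotecan.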
Take `CCC(=O)O[C@@](Cc1ccccc1)(c1ccccc1)[C@@H](C)CN(C)C`: the “activity, negative = inhibition” value was -14.7% [at 20.6 µM].
Take `C[C@]12CCC(=O)C[C@@H]1CC[C@@H]1[C@@H]2CC[C@]2(C)[C@@H](O)CC[C@@H]12`: the “activity, negative = inhibition” value is -7.64%.
Consider `COc1cc2c(cc1OC)[C@@]13CCN4CC5=CCO[C@H]6CC(=O)N2[C@H]1[C@H]6[C@H]5C[C@H]43`, for which the “activity, negative = inhibition” value is -12%.
On the same count and under the same terms, as for `C=C[C@H]1CN2CC[C@H]1C[C@H]2[C@H](OC(=O)OCC)c1ccnc2ccc(OC)cc12`, the figure is -16.5% [at 46.1 µM, with auranofin plus four topoisomerase inhibitors].
Same read-out and setting: under `O=S(=O)(O)c1cc(O)ccc1O` stands -13.8% [at 20.6 µM, with auranofin plus four topoisomerase inhibitors]; under `NCC(O)c1cccc(O)c1` (configuration not stated), -12% [at 46.1 µM, with auranofin plus four topoisomerase inhibitors]; under `CN(C)[C@@H]1C(=O)C(C(N)=O)=C(O)[C@@]2(O)C(=O)C3=C(O)c4c(O)ccc(Cl)c4[C@@](C)(O)[C@H]3C[C@@H]12`, -1.83% [at 20.6 µM].
Turning to `CCCC(C)(COC(N)=O)COC(=O)NC1CC1` (configuration not stated), the “activity, negative = inhibition” value was -3.06%.
On the same count and under the same terms, as for `OC[C@@H](O)[C@H]1O[C@@H]2O[C@@H](C(Cl)(Cl)Cl)O[C@@H]2[C@H]1O`, the figure is -3.26% [at 46.1 µM, with auranofin plus four topoisomerase inhibitors].
Regarding `O=[N+]([O-])c1ccccc1`, the “activity, negative = inhibition” value is 12.3%.
Take `S=C(S)N1CCNCC1`: the “activity, negative = inhibition” value was -15.1% [at 46.1 µM, with auranofin plus four topoisomerase inhibitors].
In the case of `O=C1C[C@@H]2OCC=C3CN4CC[C@]56c7ccccc7N1[C@H]5[C@H]2[C@H]3C[C@H]46`, the “activity, negative = inhibition” value is -9.45%.
As to `Clc1ccc(C2(Cn3cncn3)OCCO2)c(Cl)c1`, the “activity, negative = inhibition” value was -8.36% [at 46.1 µM, with auranofin plus four topoisomerase inhibitors].
Consider `CCCCCCCCCC(=O)O[C@H]1CC[C@H]2[C@@H]3CCC4=CC(=O)CC[C@]4(C)[C@H]3CC[C@]12C`, for which the “activity, negative = inhibition” value is -46.4%.
On the same count and under the same terms, under `O=C1OC2(c3cc(Br)c(O)cc3Oc3c2cc(Br)c(O)[c]3[Hg])c2ccccc21` (configuration not stated) stands -34.9% [at 20.6 µM, with auranofin plus four topoisomerase inhibitors]; under `ClC(Cl)(Cl)Cl`, -24%; under `C[N+]1([O-])[C@@H]2CC[C@H]1CC(OC(=O)C(CO)c1ccccc1)C2` (some centres not stated), -15.1% [at 20.6 µM, with auranofin plus four topoisomerase inhibitors].
For the compound `C[N+]1(C)CCCCC1COC(=O)C(O)(c1ccccc1)c1ccccc1` (configuration not stated), the “activity, negative = inhibition” value is -11.8%.
Consider `O=C1C2CC=CCC2C(=O)N1SC(Cl)(Cl)Cl` (configuration not stated), for which the Potency is 12.6 µM (active).
Regarding `C/C(=C\c1csc(C)n1)[C@@H]1C[C@@H]2O[C@]2(C)CCC[C@H](C)[C@H](O)[C@@H](C)C(=O)C(C)(C)[C@@H](O)CC(=O)O1`, the “activity, negative = inhibition” value is -24.5%.
On the same count and under the same terms, as for `Cc1ccccc1-n1c(C)nc2ccccc2c1=O`, the figure is -4.53%.
As to `CC1(C)[C@H](C=C(Cl)Cl)[C@H]1C(=O)OCc1c(F)c(F)cc(F)c1F`, the “activity, negative = inhibition” value was -12.9% [at 46.1 µM, with auranofin plus four topoisomerase inhibitors].
